According to PMC5540273 (PLoS ONE, 2017):

How the values were obtained:
JNK2 = test system: T1, JNK2
T1 construct: gene MAPK9

LOK = test system: T2, LOK
T2 construct: gene STK10

LZK = test system: T3, LZK
T3 construct: gene MAP3K13
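Note: kd values determined as follow-up on hits from a single-replicate KINOMEscan panel screen.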

## CN1CCC(n2cnc(-c3ccc(F)cc3)c2-c2ccnc(NC3CCNCC3)n2)CC1 [SB-229482]
JNK2
  Kd: 0.17 µM

## COC(=O)c1c(-c2ccccc2)c2cc(Cl)ccc2c(=O)n1Cc1ccc(S(C)(=O)=O)cc1
JNK2
  Kd: 0.044 µM

## COc1ccc(-c2oc3ncnc(N)c3c2-c2ccc(OC)cc2)cc1 [SB-589132]
LATS1
  Kd: > 10 µM

## CCc1nc(-c2cccc(C)c2)c(-c2ccnc(NC(=O)c3ccccc3)c2)s1
LATS2
  Kd: > 10 µM

## COc1cc2c(Nc3cccc(NC(=O)c4ccccc4)c3)ncnc2cc1OCCCN1CCOCC1 [GSK223810]
LCK
  Kd: 0.39 µM
LYN
  Kd: 0.13 µM

## Cc1ccc(NC(=O)c2cccc(C#N)c2)cc1-c1ccc(C(=O)Nc2ccncc2)cc1 [GSK1398463]
LCK
  Kd: 0.56 µM

## CCCc1ccc(S(=O)(=O)NC2CCN(c3ccnc(Nc4ccc(OC)cc4)n3)C2)cc1 (stereo not shown) [GSK1379737]
LIMK2
  Kd: > 10 µM
LTK
  Kd: 8.7 µM

## CNc1nccc(-c2c(-c3ccc(F)cc3)ncn2CCCN2CCOCC2)n1 [SB-222516]
LIMK2
  Kd: > 10 µM

## COc1cc2ncnc(Nc3ccc(OCc4ccccc4Br)c(Cl)c3)c2cc1OC.Cl [GI261590]
LOK
  Kd: 2 µM

## Oc1ccc2ncnc(Nc3ccc(OCc4ccccc4)cc3)c2c1 [GI262866]
LTK
  Kd: > 10 µM

## Fc1cccc(COc2ccc(Nc3ncnc4sc(-c5ccc[nH]5)cc34)cc2Cl)c1 [GW707818]
LZK
  Kd: > 10 µM

## O=C(NCCCN1CCCC1=O)c1cnc(NCc2cc(Cl)ccc2Cl)nc1NC1CCNCC1
MAK
  Kd: > 10 µM

## c1ccc(-c2ccc3c(-c4ccnc(Nc5ccc6c(c5)OCCO6)n4)cnn3n2)cc1 [GW818941]
MAK
  Kd: > 10 µM
MET
  Kd: > 10 µM
